Measurements from PubChem BioAssay (NCATS).
Results filed as inconclusive are left out. Entries that show only a call come without a potency. Active and inactive are the calls of the source. Calls come from the whole dose curve; as a rule, active = well fitted curve in the direction sought with a large enough effect; inconclusive = small, poorly fitted or top-dose-only effect, or another doubt; inactive = no such curve, though single readings can be large; an effect the other way counts as inactive or inconclusive.

Experiment: qHTS of pediatric cancer cell lines to identify multiple opportunities for drug repurposing: Primary screen for BT-37 cells (AID 1347094)
Settings: BT-37 viability, CellTiter-Glo luminescence, 48 h; series mostly up to 57.3 µM
Summary of the method: (§1)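 Plated cells (500-1,000 per well, growth media) were allowed to settle for 5 hours, treated with compound dilutions for 48 hours, then lysed with CellTiter-Glo for 15 min at room temperature before luminescence reading.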

Row | SMILES | Potency
1 | CN1C(C(=O)Nc2ccccn2)=C(O)c2sccc2S1(=O)=O | inactive
2 | Cc1cc2c(s1)Nc1ccccc1N=C2N1CCN(C)CC1 | inactive
3 | COc1cc(OC)c(C(=O)CCCN2CCCC2)c(OC)c1 | inactive
4 | CC1=C(C(=O)O)N2C(=O)[C@@H](NC(=O)[C@H](N)C3=CCC=CC3)[C@H]2SC1 | inactive
5 | Nc1cc(C(Cl)=C(Cl)Cl)c(S(N)(=O)=O)cc1S(N)(=O)=O | inactive
6 | Nc1ccc(S(N)(=O)=O)cc1 | inactive
7 | Clc1ccc2c(N3CCN(CCCN4CCN(c5ccnc6cc(Cl)ccc56)CC4)CC3)ccnc2c1 | inactive

Experiment: qHTS of pediatric cancer cell lines to identify multiple opportunities for drug repurposing: Primary screen for NB-EBc1 cells (AID 1347095); note: potency is the fitted concentration of half-maximal effect
Settings: NB-EBc1 neuroblastoma viability, CellTiter-Glo luminescence, 48 h; series mostly up to 46 µM
Summary of the method: as §1

Row | SMILES | Potency
8 | COC(=O)C1=C(C)NC(C)=C(C(=O)OC(C)C)C1c1cccc2nonc12 (centres undefined) | inactive
9 | CC1(C)NC(=O)N(c2ccc([N+](=O)[O-])c(C(F)(F)F)c2)C1=O | inactive
10 | CC(C)(S)[C@@H](N)C(=O)O | inactive
11 | Cc1ncc([N+](=O)[O-])n1CC(C)O (centres undefined) | inactive
12 | COc1cc2c(cc1OC)C1CC(=O)C(CC(C)C)CN1CC2 (centres undefined) | inactive
13 | NS(=O)(=O)c1cc(C(=O)O)c(NCc2ccco2)cc1Cl | inactive
14 | COc1ccccc1N1CCN(CCN(C(=O)C2CCCCC2)c2ccccn2)CC1 | 6.62 µM (active)
15 | Cc1cc(=O)oc2cc(O)ccc12 | inactive
16 | CNC[C@@H](O)[C@@H](O)[C@H](O)[C@H](O)CO | inactive
17 | c1cnc2cc3c(cc2n1)C1CNCC3C1 | inactive
18 | CCOC(=O)c1c(C)n(C)c2ccc(O)cc12 | inactive
19 | CCOc1cc(CC(=O)N[C@@H](CC(C)C)c2ccccc2N2CCCCC2)ccc1C(=O)O | inactive
